Measurements: PubChem BioAssay AID1851 (National Center for Advancing Translational Sciences (NCATS), 2009)
About 5,100 (32%) of roughly 16,000 compounds were called active. Roughly 25% stayed inconclusive and do not appear here. Calls come from the whole dose curve; as a rule, active = well fitted curve in the direction sought with a large enough effect; inconclusive = small, poorly fitted or top-dose-only effect, or effect the other way; inactive = no such curve, though single readings can be large or run the other way. The list shows a part of the results.

target: Cytochrome P450 3A4 (Homo sapiens) (UniProt P08684); experiment: Cytochrome panel assay with activity outcomes; conditions: recombinant CYP, pro-luciferin dealkylation, luminescence, p450-cyp3a4; series mostly up to 57.1 µM; activity, negative = inhibition: at the top concentration
Sequence (P08684 whole entry, looked up): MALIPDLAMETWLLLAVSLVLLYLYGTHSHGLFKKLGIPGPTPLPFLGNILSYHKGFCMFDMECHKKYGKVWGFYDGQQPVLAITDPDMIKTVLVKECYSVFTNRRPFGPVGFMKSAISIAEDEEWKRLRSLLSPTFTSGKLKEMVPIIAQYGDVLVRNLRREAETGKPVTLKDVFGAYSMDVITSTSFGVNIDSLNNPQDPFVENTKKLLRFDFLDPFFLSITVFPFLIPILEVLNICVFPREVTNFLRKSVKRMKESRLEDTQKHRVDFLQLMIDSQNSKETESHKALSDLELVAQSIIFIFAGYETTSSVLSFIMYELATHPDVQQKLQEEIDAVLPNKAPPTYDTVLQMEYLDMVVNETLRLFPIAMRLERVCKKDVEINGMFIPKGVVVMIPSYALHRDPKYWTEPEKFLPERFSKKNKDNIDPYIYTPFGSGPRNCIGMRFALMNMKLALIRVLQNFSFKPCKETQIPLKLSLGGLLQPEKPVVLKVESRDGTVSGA
% is set by controls: 0 for no effect and ±100 for the full control effect.

| SMILES | activity, negative = inhibition | AC50 |
| --- | --- | --- |
| CN(C)CCCc1c[nH]c2ccccc12 | -0.0212% [at 11.4 µM] (inactive) |  |
| N[C@H](CCl)C(=O)O | -5.68% (inactive) |  |
| CC(=O)c1ccc2c(c1)N(CCCN(C)C)c1ccccc1S2 | -19.6% [at 25.6 µM] (inactive) |  |
| CS(=O)(=O)Nc1ccc(Cc2noc(-c3ccc4[nH]cc(CCN)c4c3)n2)cc1 |  | 15.8 µM (active) |
| C[C@H](Br)C(=O)c1ccc2cc(Br)c3ccccc3c2c1 | -23.5% [at 11.4 µM] (inactive) |  |
| NC[C@H](CP(=O)(O)O)c1ccc(Cl)cc1 | -3.38% (inactive) |  |
| CN1CCc2cc(O)cc3c2[C@H]1Cc1ccc(O)c(O)c1-3 | -24% (inactive) |  |
| O=C(Nc1ccccc1)N1CCCC2(CCN(C(=O)Oc3ccccc3)CC2)C1 |  | 15.8 µM (active) |
| c1ccc(N2CC3(CCNCC3)C2)cc1 | -19% (inactive) |  |
| COc1ccc(C[C@@H]2NC[C@H](O)[C@@H]2OC(C)=O)cc1 | -16.7% [at 25.6 µM] (inactive) |  |
| O=C(Oc1ccccc1)N1CCC2(CCN(Cc3ccncc3)CC2)CC1 |  | 12.6 µM (active) |
| O=C(Nc1ccc(Cl)cc1C(=O)c1ccccc1Cl)c1ccco1 | -25.6% (inactive) |  |
| COc1cc(-c2ccc(=O)[nH]n2)ccc1OC(F)F | -23.6% (inactive) |  |
| CC(C)(C)NC[C@H](O)c1ccccc1Cl | -11.1% (inactive) |  |
| C[C@@H]1[C@H]2C=C[C@@H]1[C@@H](c1c3ccc(=O)c(O)c-3oc3c(O)c(O)ccc13)[C@@H]2C(=O)O | -0.366% [at 11.4 µM] (inactive) |  |
| COC(=O)NC/C=C\c1nc(CC/C=C\C(=O)O[C@H]2C[C@H]3CC(=O)O[C@@H](/C=C\CC(C)C)C[C@@H]4CC[C@H](C)[C@H](C[C@@H](OC)C[C@H](C2)O3)O4)co1 |  | 5.01 µM (active) |
| Cc1nc(N)sc1CCN | -5.83% (inactive) |  |
| NCCCN1CCN(c2ccccc2)CC1 | -17.3% [at 11.4 µM] (inactive) |  |
| C[C@H]1CC[C@]2(OC1)O[C@@H]1C[C@@H]3[C@@H]4CC[C@H]5C[C@@H](O)CC[C@]5(C)[C@@H]4CC(=O)[C@@]3(C)[C@H]1[C@@H]2C | -5.6% [at 25.6 µM] (inactive) |  |
| C[C@@H]1O[C@H]1P(=O)(O)O | 9.75% (inactive) |  |
| CP(=O)(O)CCCN | inactive |  |
| c1ccc2c(c1)OC[C@@H](C1=NCCN1)O2 | inactive |  |
| O=C(c1cc(=O)[nH]c2ccc(Br)cc12)N1CCC2(CC1)OCCO2 | -17.8% (inactive) |  |
| C[C@@]12C=CC(=O)C=C1CC[C@@H]1C2=CC[C@]2(C)[C@@H]1CC[C@H]2C(=O)CN1CCN(c2cc(N3CCCC3)nc(N3CCCC3)n2)CC1 |  | 3.16 µM (active) |

| SMILES | activity, negative = inhibition | AC50 |
| --- | --- | --- |
| CCN(CCCl)Cc1ccccc1Br | -11.1% (inactive) |  |
| CCOP(=O)(CN(CC)CCNP(=O)(OCC)OCC)OCC | 10.5% [at 2.29 µM] (inactive) |  |
| O=C(O)[C@H]1[C@H](C(=O)O)[C@H]2CC[C@@H]1O2 | -5.34% (inactive) |  |
| CC(C)NP(=O)(NC(C)C)OP(=O)(NC(C)C)NC(C)C | inactive |  |
| C[C@@H](Cc1cccc(C(F)(F)F)c1)NCCCc1ccccc1 |  | 5.01 µM (active) |
| CNC[C@H](O)c1ccc(O)c(OC)c1 | -5% [at 25.6 µM] (inactive) |  |
| CCS(=O)(=O)Nc1cccc(C(=C2CCCCC2)c2cnc[nH]2)c1 |  | 0.316 µM (active) |
| COC(=O)CN1CN(c2ccccc2)C2(CCN(Cc3ccc4ccccc4c3)CC2)C1=O |  | 15.8 µM (active) |
| CC[C@H]1CN2CC[C@@H]1C[C@H]2[C@@H](O)c1ccnc2ccc(OC)cc12 | 8.8% [at 25.6 µM] (inactive) |  |
| O=C(O)C(C(=O)O)P(=S)(S)c1ccccc1 (configuration not stated) | 8.13% [at 11.4 µM] (inactive) |  |
| O=C(NC1CCCCC1)NC1CC2CCC(C1)N2Cc1nnnn1Cc1ccc2c(c1)OCO2 (configuration not stated) |  | 3.16 µM (active) |
| CNC(C)(C)Cc1ccccc1 | -9.59% [at 25.6 µM] (inactive) |  |
| CC1=NN(c2ccccc2)C(=O)[C@@H]1N=Nc1ccc([As](=O)(O)O)c(O)c1 | -5.79% [at 11.4 µM] (inactive) |  |
| Nc1nc(N)c(Cn2ccnc2)c(=O)[nH]1 | -3.48% [at 11.4 µM] (inactive) |  |
| COc1ccc(NC(=O)NC2CC3CCCC(C2)N3Cc2ccccc2)cc1 (configuration not stated) | 16.8% (inactive) |  |
| COc1ccc2[nH]c3c(c2c1)CCNC3 | -20.9% (inactive) |  |
| C[N+]1(C)CCc2cc3c(cc2[C@@H]1[C@@H]1OC(=O)c2c1ccc1c2OCO1)OCO3 |  | 15.8 µM (active) |
| c1cc(CN2CCC3(CCNCC3)CC2)ccn1 | -12.2% (inactive) |  |
| O=C(Oc1ccccc1)N1CCC[C@@]2(CCN(C(c3ccccc3)c3ccccc3)C2)C1 |  | 10 µM (active) |
| COc1ccc(C[C@H]2c3cc(OC)c(OC)cc3CCN2C)cc1OC | -26.2% [at 25.6 µM] (inactive) |  |
| N#CCCN | -6.05% (inactive) |  |
| C[C@]12CC[C@@H]3[C@H](CCC4=CC(=O)CC[C@]43C)[C@]1(O)CC[C@@]2(O)C(=O)CO | -0.348% [at 11.4 µM] (inactive) |  |
| N[C@@]1(C(=O)O)CC[C@H](C(=O)O)C1 | inactive |  |
